Where “and” joins values, the source holds several entries; their conditions need not be identical. Identical values can stand only once. Results filed as inconclusive are left out. Values without a mark were called inactive. The call rests on the fitted dose curve; in most records, active means well fitted activation curve with a large enough effect; inconclusive means small, poorly fitted or top-dose-only effect; inactive means no such curve, though single readings can be large or run the other way.

Chain of Cellular tumor antigen p53 (Homo sapiens) (P04637 whole entry, looked up): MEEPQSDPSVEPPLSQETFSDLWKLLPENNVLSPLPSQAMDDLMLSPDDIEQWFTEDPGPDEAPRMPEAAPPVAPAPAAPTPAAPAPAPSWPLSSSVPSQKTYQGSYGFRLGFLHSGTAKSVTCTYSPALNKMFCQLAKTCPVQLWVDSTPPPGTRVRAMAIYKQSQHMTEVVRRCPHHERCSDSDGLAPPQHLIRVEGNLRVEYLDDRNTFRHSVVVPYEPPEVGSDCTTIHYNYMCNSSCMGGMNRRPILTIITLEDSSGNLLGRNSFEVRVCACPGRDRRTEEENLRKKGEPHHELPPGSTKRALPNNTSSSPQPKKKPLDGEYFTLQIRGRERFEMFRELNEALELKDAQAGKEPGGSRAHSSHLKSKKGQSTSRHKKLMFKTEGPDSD

The target of the test is Cellular tumor antigen p53 (Homo sapiens) (UniProt P04637). The test can be described thus: Primary qHTS for small molecule compounds that upregulate eGFP-tagged delta133p53alpha (in N-terminal) cells. (AID 2060322).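 Further: series mostly up to about 56 µM; 0% = DMSO vehicle and 100% = reference activator; nearly all actives have a fitted effect of over 75% in size.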 As to conditions: NCI-H358 eGFP-delta133p53alpha fluorescence, 24 h; activation: active compounds read high. The procedure, abridged:
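NCI-H358 cells pre-induced 24 h with 10 ng/ml doxycycline to express N-terminal eGFP-delta133p53alpha, then dosed 24 h at 37C without doxycycline; fixed, Hoechst-stained, GFP intensity by laser scanning cytometry, normalized to DMSO (0%) and 57.5 uM 5-azacytidine (100%).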
For `CCN(C(C)=O)c1cccc(-c2ccnc3c(C#N)cnn23)c1`, the activation was -16.4%.

`COP(=S)(OC)Oc1ccc(S(N)(=O)=O)cc1`: the activation was -28.8%.

For `ClCCN1CCCC1`, the activation was 4.18%.

Turning to `Cc1c(Cl)c(=O)oc2cc(OP(=O)(OCCCl)OCCCl)ccc12`, the activation is -15.9%.

`Fc1cc(Br)ccc1CBr`: the activation is -29.9%.

Take `O=C(O)COc1ccccc1`: the activation was -28.8%.

For the compound `CC(=CCCC1=CCC(C2=CC(=O)OC2O)OC1O)CCC1=C(C)CCCC1(C)C` (centres undefined), the activation is 16.4%.

`CCCC(C)(COC(N)=O)COC(=O)NC(C)C` (centres undefined): the activation was -6.69% and 15.9%.

Take `O=C(Cc1ccc(Cl)c(Cl)c1)N1CCCCC1CN1CCCC1` (centres undefined): the activation is -15.5%.

Turning to `O=C1c2ccccc2C(=O)C1C(=O)C(c1ccccc1)c1ccccc1`, the activation was 24.3%.

On to `C[C@]12CC[C@H]3[C@@H](CCC4=CC(=O)CC[C@@H]43)[C@@H]1CC[C@@H]2OC(=O)CCC1CCCCC1`, for which the activation is -13%.

`CN(C)CCc1ccc(O)cc1`: the activation was -14.3% and -6.21%.

Regarding `CCC(=O)O[C@H]1CC[C@H]2[C@@H]3CCC4=CC(=O)CC[C@]4(C)[C@H]3CC[C@]12C`, the activation was -0.565%.

For the compound `CC1=C(C(=O)O)N2C(=O)[C@@H](N)[C@H]2SC1`, the activation is -3.35%.

Take `Cn1cnc(CCN)c1`: the activation was -2.51%.

As to `CN1CCC(N(Cc2ccccc2)c2ccccc2)CC1`, the activation is 10.7%.

`CNC(C)Cc1ccc2c(c1)OCO2` (centres undefined): the activation is 17.5%.

In the case of `Cc1c(C(=O)c2cccc3ccccc23)c2cccc3c2n1[C@H](CN1CCOCC1)CO3`, the activation is 12.1%.

Regarding `CCOP(=S)(OCC)O/N=C(\C#N)c1ccccc1`, the activation is -18.6%.

Take `S=C(SSC(=S)N1CCCCC1)N1CCCCC1`: the activation is -16.7%.

For the compound `CC(C)[N+](C)(CCC(C(N)=O)(c1ccccc1)c1ccccc1)C(C)C`, the activation was 27.7%.

Take `CCCOC(=O)c1cncn1C(C)c1ccccc1` (centres undefined): the activation is 17.5%.

On to `COc1cc(CC(C)N)c(OC)cc1Br` (centres undefined), for which the activation was 43.5%.

Turning to `CC1=C2C[C@@H]3[C@@H](CC=C4C[C@@H](O)CC[C@@]43C)[C@@H]2CC[C@]12O[C@H]1C[C@H](C)CN[C@H]1[C@H]2C`, the activation was 14%.

Regarding `CCN(Cc1ccc(Cl)nc1)/C(=C/[N+](=O)[O-])NC`, the activation is -24.3%.

As for `OCCOc1ccccc1`, the activation is -20.9%.

For the compound `O=C(N/N=C/c1ccc([N+](=O)[O-])o1)c1cc([N+](=O)[O-])cc([N+](=O)[O-])c1O`, the activation was -6.21%.

Turning to `O=C(CCCN1CCC(n2c(=O)[nH]c3ccccc32)CC1)c1ccc(F)cc1`, the activation was -4.18%.

As to `CN1C(=O)NC(=O)C(C)(C2=CCCCC2)C1=O` (centres undefined), the activation was 3.35%.

On to `CCCN(CCC)C(=O)Cc1c(-c2ccc(Cl)cc2)nc2ccc(Cl)cn12`, for which the activation was 29.3%.

Turning to `C[C@]12CC[C@H]3[C@@H](CCC4=CC(=O)CC[C@@H]43)[C@@H]1CC[C@@H]2O`, the activation is -0.837%.

For the compound `CCN(CC)CCN1C(=O)CN=C(c2ccccc2F)c2cc(Cl)ccc21`, the activation is 11.9%.

In the case of `COP(=S)(OC)Oc1cc(Cl)c(Cl)cc1Cl`, the activation is -17.5%.

Turning to `Cc1cc(O)ccc1Cl`, the activation was -17.5%.

Regarding `OCCCBr`, the activation is -36.8%.

Consider `CCc1ccc(C2CCNCC2)cc1`, for which the activation was 20.9%.

Regarding `C[C@H]1CCCC=CC2C[C@H](O)C[C@@H]2[C@H](O)C=CC(=O)O1` (some centres undefined), the activation is 23.5%.

Take `O=[N+]([O-])c1cc([As](=O)(O)O)ccc1O`: the activation was 9.21%.

On to `Sc1ccccc1Cl`, for which the activation is -0.837%.

The record behind these values is PubChem BioAssay (NCATS).
